As a reminder, the AC50 is the concentration at which the activity in the assay is half-maximal.

SMILES strings stand for the structures. Active and inactive are the calls of the source. Rule for the calls: active = hit-call score of the fitted dose curve at least 0.9, where 1 is the maximum; inactive = score below 0.9.

AC50 data for 1 compound are collected here from PubChem BioAssay AID2284143 (EPA ToxCast).

The target of the assay is human Adenosine Receptor A2A, ADORA2A (gene 135) (UniProt P29274). Briefly: ERF_FR_GPCR_hADORA2A: Eurofins (ERF) G Protein-Coupled Receptor (GPCR) Radioligand Binding LeadHunter Assay for human Adenosine Receptor A2A Agonism, conducted at France lab site. On the procedure: ERF_FR_GPCR_hADORA2A is a biochemical, single-readout assay that uses extracted gene-proteins in a cell-free assay. Measurements were taken 2 hour after chemical dosing in a 96-well plate. See A2A Human Adenosine GPCR Binding (Agonist Radioligand) Assay, Cerep.ERF_FR_GPCR_hADORA2A is an assay component calculated from the ERF_FR_GPCR_hADORA2A assay. It is designed to measure radioligand binding using a type of binding reporter as detected by scintillation counting with radiometry technology.Data from the assay component ERF_FR_GPCR_hADORA2A was analyzed at the assay endpoint, ERF_FR_GPCR_hADORA2A, in the positive analysis fitting direction relative to DMSO as the negative control and baseline of activity. Using a type of binding reporter, gain-of-signal activity can be used to understand changes in binding as they relate to gene ADORA2A. To generalize the intended target to other relatable targets, this assay endpoint is annotated to the gpcr intended target family, where the subfamily is adenosine.
Chain of human Adenosine Receptor A2A, ADORA2A (gene 135) (P29274 whole entry, looked up): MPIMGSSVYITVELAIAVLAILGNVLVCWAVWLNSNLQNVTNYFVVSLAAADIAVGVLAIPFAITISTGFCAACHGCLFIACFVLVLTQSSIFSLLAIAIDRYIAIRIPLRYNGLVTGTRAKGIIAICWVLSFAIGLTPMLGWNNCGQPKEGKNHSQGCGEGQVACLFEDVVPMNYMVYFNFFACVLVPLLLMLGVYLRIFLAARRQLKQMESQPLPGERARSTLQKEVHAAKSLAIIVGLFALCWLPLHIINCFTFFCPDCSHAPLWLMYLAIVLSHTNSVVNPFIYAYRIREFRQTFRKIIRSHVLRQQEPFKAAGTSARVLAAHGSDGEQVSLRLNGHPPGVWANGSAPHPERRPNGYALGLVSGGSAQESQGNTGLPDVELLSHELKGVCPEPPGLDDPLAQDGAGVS
Human cells are incubated for 60 minutes in room temprature, using [3H]CGS 21680 ligand at 6 Kd (nM) with NECA control inhibitor.Test Sample Requirements: Minimum for 1) Screen: 60 ul of 10 mM stock -OR- 1 mg (pre-weighed) for […] uM final testing. 2) Dose Response: 90 ul of 10 mM stock -OR- 1 mg (pre-weighed) for a top concentration at 10 uM.
Take `O=C(/C=C/c1ccc(O)cc1)CC(=O)/C=C/c1ccc(O)cc1`: the half-maximal activity concentration (AC50) is 421 nM (active).
